# Laboratory results published in PubChem BioAssay AID2284199 (EPA ToxCast).
# Active and inactive are the calls of the source. Rule for the calls: active = hit-call score of the fitted dose curve at least 0.9, where 1 is the maximum; inactive = score below 0.9.
# Molecular target: rat Vesicular Monoamine Transporter (VMAT2), Slc18a2 (gene 25549) (UniProt Q01827)
# Assay: ERF_TW_TR_rSLC18A2: Eurofins (ERF) Radioligand Binding LeadHunter Assay for rat Vesicular Monoamine Transporter (VMAT2) Antagonism
# Experimental: ERF_TW_TR_rSLC18A2 is a biochemical, single-readout assay that uses extracted gene-proteins in a cell-free assay. Measurements were taken 0.5 hour after chemical dosing in a 96-well plate. See VMAT2 Rat Vesicular Monoamine Transporter Binding (Antagonist Radioligand) Assay, Panlabs.ERF_TW_TR_rSLC18A2 is an assay component calculated from the ERF_TW_TR_rSLC18A2 assay. It is designed to measure radioligand binding using a type of binding reporter as detected by scintillation counting with radiometry technology.Data from the assay component ERF_TW_TR_rSLC18A2 was analyzed at the assay endpoint, ERF_TW_TR_rSLC18A2, in the positive analysis fitting direction relative to DMSO as the negative control and baseline of activity. Using a type of binding reporter, loss-of-signal activity can be used to understand changes in transporter binding as they relate to gene SLC18A2. To generalize the intended target to other relatable targets, this assay endpoint is annotated to the transporter intended target family, where the subfamily is vesicular transporter.
# This assay measures binding of [3H]Dihydrotetrabenazine to sites associated with the vesicular monoamine uptake transporter. […] Membranes are filtered and washed, the filters are then counted to determine [3H]Dihydrotetrabenazine specifically bound. […]
# Chain of rat Vesicular Monoamine Transporter (VMAT2), Slc18a2 (gene 25549) (Q01827 whole entry, looked up): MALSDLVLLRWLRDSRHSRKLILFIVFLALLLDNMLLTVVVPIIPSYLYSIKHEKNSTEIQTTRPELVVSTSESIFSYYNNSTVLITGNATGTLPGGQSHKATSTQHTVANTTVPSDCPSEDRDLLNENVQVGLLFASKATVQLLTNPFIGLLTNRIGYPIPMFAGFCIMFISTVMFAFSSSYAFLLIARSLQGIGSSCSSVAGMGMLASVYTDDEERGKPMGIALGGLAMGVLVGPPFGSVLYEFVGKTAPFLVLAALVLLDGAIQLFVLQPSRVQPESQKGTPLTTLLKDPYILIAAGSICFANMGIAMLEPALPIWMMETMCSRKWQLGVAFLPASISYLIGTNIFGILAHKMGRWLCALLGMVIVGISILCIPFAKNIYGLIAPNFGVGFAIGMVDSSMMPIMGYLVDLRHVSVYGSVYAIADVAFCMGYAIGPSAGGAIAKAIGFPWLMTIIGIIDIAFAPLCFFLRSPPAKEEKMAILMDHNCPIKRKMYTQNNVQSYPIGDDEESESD
row,SMILES,AC50
1,COc1cc(CCC(=O)CC(=O)CCc2ccc(O)c(OC)c2)ccc1O,5000 nM (active)
2,O=C(/C=C/c1ccc(O)cc1)CC(=O)/C=C/c1ccc(O)cc1,283 nM (active)
